The supplement of paper PMC10933113
Where a name gives a salt, the structure may show the parent alone. ± gives the uncertainty stated by the source.

test system: THP-1; assay: CD86 surface expression induction over DMSO control (% over DMSO); higher = stronger dendritic cell activation; conditions: exposure time: 24 h
Protocol: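 hCLAT-like CD54 and CD86 surface expression on THP1 cells after 24 h exposure at a single concentration (highest non-cytotoxic concentration, or 100-200 µM if not cytotoxic). Flow cytometry (iQue) was run on 5,000 live cells.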

| SMILES | CD86 surface expression induction |
| --- | --- |
| C=CC(=O)OCCn1c(=O)n(CCOC(=O)C=C)c(=O)n(CCOC(=O)C=C)c1=O (10 µM) | 14.2 ± 10 |
| COc1cc(/C=C2\CCC/C(=C\c3ccc(O)c(OC)c3)C2=O)ccc1O [Cyclovalone] (10 µM) | -7.37 ± 5.9 |
| NC(=O)n1c(O)c(C(=O)c2cccs2)c2cc(Cl)ccc21 [Tenidap*] (200 µM) | 98.4 ± 52 |
| CC(C)c1ccc2cc(C(C)C)ccc2c1 [2,6-Diisopropylnaphthalene] (200 µM) | 18.9 ± 22 |
| CN(C)c1ccc(SC#N)cc1 [4-(Dimethylamino)phenylthiocyanate] (10 µM) | -14.3 ± 7 |
| CCCCCCCC(=O)Oc1c(Br)cc(C#N)cc1Br [Bromoxynil octanoate] (100 µM) | -3.51 ± 5 |
| CCC(=O)C=Cc1ccc(OC)cc1 [1-(4-Methoxyphenyl)-1-pentene-3-one] (200 µM) | 6.83 ± 10 |
| O=C1c2ccccc2C(=O)C1c1ccc2ccccc2n1 [D & C Yellow II] (10 µM) | -14.2 ± 7.4 |
| S=C(NC1CCCCC1)NC1CCCCC1 [N,N'-Dicyclohexylthiourea] (10 µM) | -17.9 ± 4.5 |
| Cc1c(C)n(Cc2ccccc2)c2ccc(C(=O)OCCN(C)C)cc12 [Indocate] (200 µM) | 67.3 ± 61 |
| CNc1ccc(O)cc1 [4-(Methylamino)phenol Sulfate] (10 µM) | 37.1 ± 4.6 |
| Nc1ccc(Nc2ccccc2)cc1 [N-Phenyl-1,4-benzenediamine] (200 µM) | 44.2 ± 39 |
| O=C(OCc1ccccc1)c1ccc(O)cc1 [Benzylparaben] (100 µM) | 3 ± 13 |
| CC(C)=CCOc1ccc(/C=C/C(=O)c2ccc(OCC=C(C)C)cc2OCC(=O)O)cc1 [Sofalcone] (100 µM) | -6.95 ± 7.2 |
| CCCCCCC(C)O (stereo not given) [2-Octanol] (200 µM) | 0.56 ± 6.7 |
| CCCCCCCCCCCCCC[N+](C)(C)C [Tetradonium bromide] (10 µM) | 53 ± 19 |
| COc1cccc2c1C(=O)c1c(O)c3c(c(O)c1C2=O)C[C@@](O)(C(=O)CO)C[C@@H]3O[C@H]1C[C@H](N)[C@H](O[C@@H]2CCCCO2)[C@H](C)O1 [Pirarubicin*] (10 µM) | 324 ± 3.3 |
| O=C(CCCCCCC(=O)Nc1ccccc1)NO [Vorinostat (SAHA)] (100 µM) | 5.02 ± 4 |
| C=CC(=O)OCCCCCCOC(=O)C=C [1,6-Hexanediol diacrylate] (100 µM) | 24.1 ± 16 |
| O=C1OC(OC(=O)c2cccnc2Nc2cccc(C(F)(F)F)c2)c2ccccc21 (stereo not given) [Talniflumate] (100 µM) | -7.81 ± 1 |

| SMILES | CD86 surface expression induction |
| --- | --- |
| C=C1CC[C@H](O)C/C1=C/C=C1\CCC[C@]2(C)[C@@H]([C@H](C)/C=C/[C@H](C)C(C)C)CC[C@@H]12 [Ergocalciferol*] (100 µM) | 74 ± 130 |
| CC(C)CCCCCCCOC(=O)c1ccc(C(=O)OCCCCCCCC(C)C)c(C(=O)OCCCCCCCC(C)C)c1 [Triisodecyl trimellitate] (163 µM) | -10.7 ± 1.8 |
| O=C1Nc2ccccc2C1(c1ccc(O)cc1)c1ccc(O)cc1 [Oxyphenisatin] (100 µM) | 3.8 ± 8.1 |
| Cc1occc1S [2-Methyl-3-furanthiol] (200 µM) | 33 ± 9.3 |
| C#CCN(C)CCCOc1ccc(Cl)cc1Cl [Clorgyline hydrochloride] (100 µM) | -4.71 ± 3.7 |
| O=c1[nH]sc2cc(Cl)ccc12 [Ticlatone] (10 µM) | -7.52 ± 22 |
| O=C(NS(=O)(=O)/C=C/c1cccs1)c1ccc(F)cc1Br (200 µM) | -2.46 ± 4 |
| CO[C@@H]1[C@H](OC(=O)/C=C/C=C/C=C/C=C/C(=O)O)CC[C@]2(CO2)[C@H]1[C@@]1(C)O[C@@H]1CC=C(C)C [Fumagillin] (100 µM) | -0.42 ± 8.1 |
| C[n+]1cc2c3c(ccc2c2ccc4cc5c(cc4c21)OCO5)OCO3 [Sanguinarine] (10 µM) | 73.1 ± 11 |
| NC(=O)N/N=C/c1ccc([N+](=O)[O-])o1 [Nitrofurazone] (200 µM) | 5.94 ± 3.7 |
| CCCCCCCCN [n-Octylamine] (100 µM) | -6.07 ± 0.55 |
| O=C(O)c1cccnc1Nc1cccc(C(F)(F)F)c1 [Niflumic acid] (100 µM) | -3.19 ± 1.6 |
| CC(=O)Oc1ccc(C(c2ccc(OC(C)=O)cc2)c2ccccn2)cc1 [Bisacodyl] (100 µM) | 26.6 ± 55 |
| Nc1nnc(-c2ccc([N+](=O)[O-])o2)o1 [2-Amino-5-(5-nitro-2-furyl)-1,3,4-oxadiazole] (10 µM) | -2.6 ± 2.1 |
| CCCOc1ccc2[nH]c(NC(=O)OC)nc2c1 [Oxibendazole] (100 µM) | -3.54 ± 40 |
| CC[C@@]1(O)C(=O)OCc2c1cc1n(c2=O)Cc2c-1nc1ccccc1c2/C=N/OC(C)(C)C [Gimatecan] (10 µM) | 25.6 ± 10 |
| O=C(Nc1ccccc1)c1cc([N+](=O)[O-])ccc1Cl [2-Chloro-5-nitro-N-phenylbenzamide] (200 µM) | 31.1 ± 7.1 |
| NC(=S)NC(N)=S [2,4-Dithiobiuret] (200 µM) | 26.6 ± 0.3 |
| CCCCCCCCCCCCOCCO [2-(Dodecyloxy)ethanol] (200 µM) | 57 ± 59 |
| CN(C)c1ccc(C(=C2C=CC(=[N+](C)C)C=C2)c2ccccc2)cc1 [Malachite green oxalate*] (10 µM) | 195 ± 53 |
